Bioassay records from PubChem.
Shiga toxin inh: Shiga toxin inhibition. Vero cells, Shiga toxin protein synthesis inhibition reporter. inhibition, % at 38.7 µM. hit rate 9.2% among 290,000. AID 2315; in the data active = inhibition mostly above about 28%, no sharp cut-off; inactive = mostly below about 43%; note: 0% is about no effect
AMA1-RON2 inh: disrupts binding of P. falciparum AMA1 to RON2. AlphaScreen AMA1-biotinylated RON2 peptide binding. Potency, µM (doses to about 58.2 µM), inactives show top-dose activity change, negative = inhibition, usual class: inhibitors. hit rate 0.2% among 360,000. AID 720542;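 note: potency is the fitted concentration of half-maximal effect; 0% = vehicle wells and -100% = peptide control; nearly all actives have a fitted effect of over 45% in size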
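AMA1 (3D7) with his tag at 25 nM final met compounds first, then biotinylated RON2 peptide at 25 nM; detection used donor plus acceptor beads, 10 µg/mL apiece, read by AlphaScreen after 30 min at room temperature.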
Pf growth 48h: P. falciparum growth inhibition at 48 hours (one generation); P. falciparum luciferase growth in erythrocytes, 48 h; Potency, µM (top dose mostly 28.7 µM), for the others: top-dose activity change, negative = inhibition, hits mostly inhibitors; hit rate 5.9% among 310,000; AID 504832; note: potency is the fitted concentration of half-maximal effect; % is set by controls: 0 for no effect and ±100 for the full control effect
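A one-generation exposure of luciferase-tagged malaria parasites in RPMI 1640/Albumax erythrocyte culture, 37 C and 5% CO2. Inhibition is inferred from decreased luminescence after adding detection reagent.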
Cycloheximide cs: counter-screen hit for Shiga toxin inhibitors, cycloheximide; cell reporter, cycloheximide protein synthesis inhibition counterscreen; max response, %; hit rate 12% among 300,000; AID 2314; in the data active = max response mostly above about 13%, no sharp cut-off; inactive = mostly below about 14%; note: read at 38.3 µM for the half of the compounds with a filed dose; 0% is about no effect
HCV inh: blocks hepatitis C virus | Huh7.5.1 HCVcc-Cre infection, luciferase reporter, 44 h | Potency, µM (titrated, usually from 41.8 µM), for the others: top-dose activity change, negative = inhibition, most hits filed as inhibitors | hit rate 3.4% among 340,000 | AID 651820; note: potency is the fitted concentration of half-maximal effect; % is set by controls: 0 for no effect and ±100 for the full control effect
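HCVcc-Cre virus at an moi near 0.5 was added right after compound to cells cultured 4 h from seeding (1,000 cells/well). Luciferase activity was determined 44 h later, 15 min after substrate addition at RT.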
Pf growth 96h: inhibits malaria parasite growth, 96 h; Potency, µM (highest dose often 28.7 µM), inactives show at the top dose activity change, negative = inhibition, usual class: inhibitors; hit rate 6.9% among 320,000; P. falciparum luciferase reporter growth, 96 h; note: potency is the fitted concentration of half-maximal effect; % is set by controls: 0 for no effect and ±100 for the full control effect
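Readout is luminescence from an integrated firefly luciferase in P. falciparum. Red cells, 2% hematocrit and 0.05% parasitemia final, were cultured with compound through two parasite generations (96 hours) at 37 C, 5% CO2.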
Active calls of the source: *; [ ] = another dose, or the depositor's remark. The list is not random: actives were taken first. Their share in the collection is about 21%. Unless noted, calls come from the whole dose curve; as a rule, active = well fitted curve in the direction sought with a large enough effect; inconclusive = small, poorly fitted or top-dose-only effect, or another doubt; inactive = no such curve, though single readings can be large; an effect the other way counts as inactive or inconclusive.

For O=C(Cc1ccccc1)Nc1sc2c(c1C(=O)Nc1ccc(Br)cc1)CCCC2 the results were Shiga toxin inh -3 and Cycloheximide cs -5.
For Fc1ccccc1-n1cn[nH]c1=S the results were Shiga toxin inh 69*, AMA1-RON2 inh -2%, Pf growth 48h 50%, Cycloheximide cs 28*, HCV inh 6% and Pf growth 96h 57%.
`C=CCCC(=O)N1CCC(n2nccc2NC(=O)CCCc2ccccc2)CC1` gave Shiga toxin inh 20, AMA1-RON2 inh 0%, Pf growth 48h 18%, Cycloheximide cs 13*, HCV inh -4% and Pf growth 96h 0%.
Screening COc1ccc(Br)cc1C1NC(c2ccc3c(c2)OCO3)=CC(c2cc(Cl)ccc2O)N1 (configuration not stated) returned Shiga toxin inh 90* and Cycloheximide cs 45*.
Screening CCCn1nc(C(=O)OCC(=O)Nc2cccc(OC)c2)c2ccccc2c1=O returned Shiga toxin inh -5, AMA1-RON2 inh 1%, Pf growth 48h -9%, Cycloheximide cs 1, HCV inh -5% and Pf growth 96h 22%.
For CCCn1cnc2c(sc3nc4c(cc32)CSC(C)(C)C4)c1=O the results were Shiga toxin inh 37*, AMA1-RON2 inh -2%, Pf growth 48h 80%, Cycloheximide cs 25*, HCV inh inconclusive and Pf growth 96h 67%.
`Cc1cc(C)nc(SCC(=O)c2ccc(C)c(C)c2)n1` gave Shiga toxin inh 25, AMA1-RON2 inh -10%, Pf growth 48h 0%, Cycloheximide cs 11*, HCV inh -2% and Pf growth 96h 9.3µM*.
`CCOC(=O)c1c(C)oc(NC(=O)CCl)c1C(=O)OCC` gave Shiga toxin inh 4, AMA1-RON2 inh 19%, Pf growth 48h 22%, Cycloheximide cs -4, HCV inh -6% and Pf growth 96h -15%.
CCCCN(C(=O)C(C)Oc1ccc(Br)cc1)c1c(N)n(Cc2ccccc2)c(=O)[nH]c1=O (configuration not stated) was read as Shiga toxin inh -30, AMA1-RON2 inh -11%, Pf growth 48h inconclusive, Cycloheximide cs 1, HCV inh inconclusive and Pf growth 96h inconclusive.
For COc1ccc(C(O)(C(=O)NNc2ccc(C)cc2)c2cccs2)cc1 (configuration not stated) the results were Shiga toxin inh 2, AMA1-RON2 inh -11%, Pf growth 48h 1%, Cycloheximide cs -1 and HCV inh -6%.
CC(=O)Nc1cc(=O)c2cccnc2[nH]1 was read as AMA1-RON2 inh 14µM* and HCV inh 9%.
`Fc1cc2nc(-c3ccncc3)[nH]c2cc1F` gave Shiga toxin inh 71, AMA1-RON2 inh 10%, Pf growth 48h inconclusive, Cycloheximide cs 24*, HCV inh -1% and Pf growth 96h 1.9µM*.
`O=C(/C=C/c1cccc(F)c1)Nc1nccs1` gave Shiga toxin inh 117*, AMA1-RON2 inh 0%, Pf growth 48h 191%, Cycloheximide cs 47*, HCV inh -5% and Pf growth 96h inactive.
For CCc1ccc(-c2cc(C(=O)N3N=C(C(F)F)CC3(O)C(F)F)c3ccccc3n2)cc1 (configuration not stated) the results were Shiga toxin inh 89*, AMA1-RON2 inh 62%, Pf growth 48h inconclusive, Cycloheximide cs 28*, HCV inh inconclusive and Pf growth 96h inconclusive.
For S=C(NCCN1CCOCC1)Nc1ccc(-c2nc3ccccc3[nH]2)cc1 the results were Shiga toxin inh 177*, AMA1-RON2 inh 2%, Pf growth 48h inconclusive, Cycloheximide cs 28*, HCV inh inconclusive and Pf growth 96h inconclusive.
`CC(C)c1cc(NCC2CCCO2)n2c(nc3ccccc32)c1C#N` (configuration not stated) gave Shiga toxin inh -9, AMA1-RON2 inh 7%, Pf growth 48h 6.6µM*, Cycloheximide cs 1 and HCV inh inconclusive.
`CCc1nc(Nc2ccc(F)cc2)c2oc3ccccc3c2n1` gave Shiga toxin inh 45, AMA1-RON2 inh 0%, Pf growth 48h inconclusive, Cycloheximide cs 36*, HCV inh 10µM* and Pf growth 96h inconclusive.
`O=C(/C=C/c1cccc(O)c1)c1ccc(N2CCOCC2)cc1` gave Shiga toxin inh 102*, AMA1-RON2 inh 0%, Pf growth 48h 122%, Cycloheximide cs 38*, HCV inh -26% and Pf growth 96h inconclusive.
CCCN1CCN(C(=O)C2CCN(S(=O)(=O)c3c(C)noc3/C=C/c3ccc(C)cc3)CC2)CC1 was read as Shiga toxin inh -6, AMA1-RON2 inh -3%, Pf growth 48h inconclusive, Cycloheximide cs -9, HCV inh inconclusive and Pf growth 96h inconclusive.
Screening Cc1ccc(C)c(NC(=O)CSc2nc3c(c(=O)n2C)SC(C)C3)c1 (configuration not stated) returned Shiga toxin inh -3, AMA1-RON2 inh 4%, Pf growth 48h inconclusive, Cycloheximide cs -2, HCV inh 1% and Pf growth 96h inconclusive.
`COc1ccc(NC(=O)N[C@@H](Cc2ccccc2)C(=O)NN)cc1` gave Shiga toxin inh -1, AMA1-RON2 inh 6%, Pf growth 48h inconclusive, Cycloheximide cs -2, HCV inh inconclusive and Pf growth 96h inconclusive.
Screening Cc1cc(C)c(S(=O)(=O)Nc2ccc(Cl)cn2)c(C)c1 returned Shiga toxin inh 10, AMA1-RON2 inh -3%, Pf growth 48h 10µM*, Cycloheximide cs -5, HCV inh 2% and Pf growth 96h 20%.
`CSCCC(NS(=O)(=O)c1ccccc1F)C(=O)Nc1ccncc1` (configuration not stated) gave AMA1-RON2 inh -6%, Pf growth 48h inconclusive, HCV inh 13% and Pf growth 96h inconclusive.
`COC(=O)C(c1ccccc1Cl)N1CCc2sccc2C1` (configuration not stated) gave Shiga toxin inh -6, Pf growth 48h inconclusive, Cycloheximide cs -5 and Pf growth 96h 11µM*.
Cc1cccc(N/C(N)=N/c2nc3c(c(=O)[nH]2)CCCC3)c1 was read as Shiga toxin inh -8, AMA1-RON2 inh 7%, Pf growth 48h 13%, Cycloheximide cs 1, HCV inh -6% and Pf growth 96h 22%.
For Cc1cc(NC(=O)Cc2ccccc2[N+](=O)[O-])no1 the results were Shiga toxin inh -13, AMA1-RON2 inh -1%, Pf growth 48h 17%, Cycloheximide cs 2, HCV inh 16% and Pf growth 96h inconclusive.
`O=C(c1ccc([N+](=O)[O-])o1)N1CCN(Cc2ccccc2)CC1` gave Shiga toxin inh -5, AMA1-RON2 inh -1%, Pf growth 48h inconclusive, Cycloheximide cs -3, HCV inh -29% and Pf growth 96h inconclusive.
